Assay [1] has as its target Calnexin (UniProt P27824). The assay can be described thus: cross-link between two proteins; affinity purification or IP with mass spectrometry; cross-linking mass spectrometry.
Assay [2] has as its target Dolichyl-diphosphooligosaccharide--protein glycosyltransferase subunit STT3B (UniProt Q8TCJ2). The assay can be described thus: cross-linking mass spectrometry.
For assay [3], the target named is Dolichyl-diphosphooligosaccharide--protein glycosyltransferase subunit 2 (UniProt P04844). The assay can be described thus: co-fractionation; co-fractionation; cross-linking mass spectrometry.
Assay [4] concerns the target ATP synthase peripheral stalk subunit OSCP, mitochondrial (UniProt P48047). The assay can be described thus: cross-link between two proteins; cross-linking mass spectrometry.
Assay [5] deals with Malate dehydrogenase, mitochondrial (UniProt P40926). Described as above.
Assay [6] has as its target NAD kinase 2, mitochondrial (UniProt Q4G0N4). The assay can be described thus: co-fractionation; co-fractionation; cross-linking mass spectrometry.
The target of assay [7] is Cytochrome c oxidase assembly factor 7 (UniProt Q96BR5). The assay can be described thus: cross-link between two proteins; affinity purification or IP with mass spectrometry; cross-linking mass spectrometry.
The target of assay [8] is 10 kDa heat shock protein, mitochondrial (UniProt P61604). Kind of assay: cross-link between two proteins; cross-linking mass spectrometry.
For assay [9], the target named is ATP synthase F(1) complex subunit alpha, mitochondrial (UniProt P25705). Described as above.
In assay [10] the target is Complement component 1 Q subcomponent-binding protein, mitochondrial (UniProt Q07021). Described as above.
In assay [11] the target is Endoplasmic reticulum resident protein 29 (UniProt P30040). The assay can be described thus: cross-link between two proteins; affinity purification or IP with mass spectrometry; cross-linking mass spectrometry.
Assay [12] addresses Leucine-rich repeat-containing protein 59 (UniProt Q96AG4). Described as above.
Assay [13] has as its target Thioredoxin-related transmembrane protein 1 (UniProt Q9H3N1). The description is as above.
Assay [14] concerns the target Transmembrane emp24 domain-containing protein 9 (UniProt Q9BVK6). The description is as above.
Assay [15] concerns the target Myeloid-derived growth factor (UniProt Q969H8). The assay can be described thus: cross-linking mass spectrometry.
The target in assay [16] is Peptidyl-prolyl cis-trans isomerase B (UniProt P23284). The assay can be described thus: cross-link between two proteins; cross-linking mass spectrometry.
The target of assay [17] is Neutral alpha-glucosidase AB (UniProt Q14697). The assay can be described thus: cross-link between two proteins; co-fractionation; cross-linking mass spectrometry.
The target of assay [18] is ATPase family AAA domain-containing protein 3A (UniProt Q9NVI7). The assay can be described thus: cross-link between two proteins; affinity purification or IP with mass spectrometry; cross-linking mass spectrometry.
The target of assay [19] is Cytochrome c oxidase assembly factor 4 homolog, mitochondrial (UniProt Q9NYJ1). The assay is described as above.
The target in assay [20] is MICOS complex subunit MIC19 (UniProt Q9NX63). Described as above.
The target of assay [21] is MICOS complex subunit MIC25 (UniProt Q9BRQ6). The description is as above.
The target of assay [22] is Serine/threonine-protein phosphatase PGAM5, mitochondrial (UniProt Q96HS1). The description is as above.
In assay [23] the target is TIM double twin CX3C motif protein (UniProt Q96C01). Described as above.
Assay [24] concerns the target AP-1 complex subunit mu-1 (UniProt Q9BXS5). Kind of assay: co-fractionation; cross-linking mass spectrometry.
In assay [25] the target is Cytochrome b-c1 complex subunit 1, mitochondrial (UniProt P31930). Kind of assay: co-fractionation; co-fractionation; cross-linking mass spectrometry.
The target in assay [26] is Large ribosomal subunit protein bL12m (UniProt P52815). The assay can be described thus: cross-link between two proteins; affinity purification or IP with mass spectrometry; cross-linking mass spectrometry.
The target in assay [27] is Syntaxin-8 (UniProt Q9UNK0). The description is as above.
The target in assay [28] is ATP synthase F(0) complex subunit e, mitochondrial (UniProt P56385). The assay can be described thus: cross-link between two proteins; cross-linking mass spectrometry.
The target of assay [29] is Trifunctional enzyme subunit alpha, mitochondrial (UniProt P40939). The description is as above.
The target of assay [30] is ATP synthase peripheral stalk subunit b, mitochondrial (UniProt P24539). Kind of assay: co-fractionation; co-fractionation; cross-linking mass spectrometry.
Assay [31] has as its target Cytochrome c oxidase subunit 4 isoform 1, mitochondrial (UniProt P13073). The assay can be described thus: cross-link between two proteins; affinity purification or IP with mass spectrometry; cross-linking mass spectrometry.
Assay [32] concerns the target Electron transfer flavoprotein subunit beta (UniProt P38117). The assay can be described thus: co-fractionation; co-fractionation; cross-linking mass spectrometry.
Assay [33] concerns the target 14-3-3 protein epsilon (UniProt P62258). The assay can be described thus: cross-link between two proteins; cross-linking mass spectrometry.
The target in assay [34] is 14-3-3 protein gamma (UniProt P61981). The description is as above.
For assay [35], the target named is Aldehyde dehydrogenase, mitochondrial (UniProt P05091). The assay is described as above.
Assay [36] addresses NADH-ubiquinone oxidoreductase 75 kDa subunit, mitochondrial (UniProt P28331). Described as above.
The target of assay [37] is Cytochrome b-c1 complex subunit 7 (UniProt P14927). Described as above.
In assay [38] the target is Cytochrome b-c1 complex subunit Rieske, mitochondrial (UniProt P47985). The assay can be described thus: co-fractionation; co-fractionation; cross-linking mass spectrometry.
The target of assay [39] is Propionyl-CoA carboxylase beta chain, mitochondrial (UniProt P05166). The description is as above.
Assay [40] deals with Pyruvate dehydrogenase E1 component subunit beta, mitochondrial (UniProt P11177). Kind of assay: cross-link between two proteins; co-fractionation; cross-linking mass spectrometry.
Assay [41] has as its target Ras-related protein Rab-1B (UniProt Q9H0U4). The description is as above.
In assay [42] the target is Large ribosomal subunit protein bL12m (UniProt P52815). Kind of assay: cross-linking mass spectrometry.
Assay [43] deals with 3-hydroxyacyl-CoA dehydrogenase type-2 (UniProt Q99714). Kind of assay: cross-link between two proteins; cross-linking mass spectrometry.
For assay [44], the target named is Methylcrotonoyl-CoA carboxylase beta chain, mitochondrial (UniProt Q9HCC0). Described as above.
Assay [45] concerns the target Mitochondrial 10-formyltetrahydrofolate dehydrogenase (UniProt Q3SY69). The description is as above.
Assay [46] concerns the target Polyribonucleotide nucleotidyltransferase 1, mitochondrial (UniProt Q8TCS8). Described as above.
Assay [47] deals with Pyrroline-5-carboxylate reductase 2 (UniProt Q96C36). The description is as above.
In assay [48] the target is Spectrin alpha chain, non-erythrocytic 1 (UniProt Q13813). The description is as above.
Assay [49] concerns the target Mitochondrial import inner membrane translocase subunit Tim29 (UniProt Q9BSF4). Kind of assay: cross-link between two proteins; affinity purification or IP with mass spectrometry; cross-linking mass spectrometry.
Assay [50] has as its target MICOS complex subunit MIC60 (UniProt Q16891). Kind of assay: cross-link between two proteins; cross-linking mass spectrometry.
The target in assay [51] is 14-3-3 protein eta (UniProt P68510). The assay is described as above.
The target in assay [52] is 14-3-3 protein theta (UniProt P68254). The description is as above.
Assay [53] concerns the target AP-1 complex subunit beta-1 (UniProt Q10567). The assay can be described thus: cross-link between two proteins; co-fractionation; cross-linking mass spectrometry.
The target in assay [54] is AP-2 complex subunit beta (UniProt P63010). The description is as above.
Assay [55] deals with BLOC-1-related complex subunit 7 (UniProt Q96B45). The assay is described as above.
For assay [56], the target named is Endoplasmic reticulum membrane protein complex subunit 7 (UniProt Q9NPA0). The assay can be described thus: cross-link between two proteins; affinity purification or IP with mass spectrometry; cross-linking mass spectrometry.
Assay [57] has as its target Cytochrome b-c1 complex subunit 2, mitochondrial (UniProt P22695). Kind of assay: co-fractionation; co-fractionation; cross-linking mass spectrometry.

10 kDa heat shock protein, mitochondrial, sequence (P61604 whole entry): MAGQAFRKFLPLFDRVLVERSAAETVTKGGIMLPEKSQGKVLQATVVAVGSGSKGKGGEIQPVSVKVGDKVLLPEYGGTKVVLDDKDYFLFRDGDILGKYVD
Calnexin, sequence (P27824 whole entry): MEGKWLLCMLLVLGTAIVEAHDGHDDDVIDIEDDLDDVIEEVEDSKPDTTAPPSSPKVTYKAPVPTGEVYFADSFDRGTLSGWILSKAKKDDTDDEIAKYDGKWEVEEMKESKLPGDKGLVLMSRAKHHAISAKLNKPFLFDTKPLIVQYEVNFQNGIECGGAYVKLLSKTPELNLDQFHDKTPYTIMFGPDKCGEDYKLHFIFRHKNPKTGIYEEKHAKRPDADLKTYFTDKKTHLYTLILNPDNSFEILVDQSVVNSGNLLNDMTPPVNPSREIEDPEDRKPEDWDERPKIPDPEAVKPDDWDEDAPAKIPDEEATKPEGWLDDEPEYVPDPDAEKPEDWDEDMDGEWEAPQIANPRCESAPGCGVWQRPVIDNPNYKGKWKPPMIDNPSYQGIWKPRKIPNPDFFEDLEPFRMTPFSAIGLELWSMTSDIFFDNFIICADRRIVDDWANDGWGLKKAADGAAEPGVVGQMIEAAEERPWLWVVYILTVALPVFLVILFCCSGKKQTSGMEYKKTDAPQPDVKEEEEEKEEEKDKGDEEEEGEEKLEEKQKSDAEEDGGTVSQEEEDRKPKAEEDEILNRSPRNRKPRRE
Complement component 1 Q subcomponent-binding protein, mitochondrial, sequence (Q07021 whole entry): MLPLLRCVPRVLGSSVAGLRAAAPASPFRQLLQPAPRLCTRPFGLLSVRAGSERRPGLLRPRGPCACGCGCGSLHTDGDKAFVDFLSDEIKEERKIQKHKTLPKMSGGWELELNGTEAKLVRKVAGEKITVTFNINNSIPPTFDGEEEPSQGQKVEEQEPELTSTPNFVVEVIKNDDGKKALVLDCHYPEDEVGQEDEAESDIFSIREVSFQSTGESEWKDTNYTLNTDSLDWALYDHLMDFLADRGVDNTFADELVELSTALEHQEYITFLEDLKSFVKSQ
Cytochrome c, P99999, sequence (P99999 whole entry): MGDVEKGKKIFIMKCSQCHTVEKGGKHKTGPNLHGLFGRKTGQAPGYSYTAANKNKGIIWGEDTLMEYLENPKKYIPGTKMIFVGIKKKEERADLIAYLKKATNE
Thioredoxin-related transmembrane protein 1, sequence (Q9H3N1 whole entry, the tested form may be a part): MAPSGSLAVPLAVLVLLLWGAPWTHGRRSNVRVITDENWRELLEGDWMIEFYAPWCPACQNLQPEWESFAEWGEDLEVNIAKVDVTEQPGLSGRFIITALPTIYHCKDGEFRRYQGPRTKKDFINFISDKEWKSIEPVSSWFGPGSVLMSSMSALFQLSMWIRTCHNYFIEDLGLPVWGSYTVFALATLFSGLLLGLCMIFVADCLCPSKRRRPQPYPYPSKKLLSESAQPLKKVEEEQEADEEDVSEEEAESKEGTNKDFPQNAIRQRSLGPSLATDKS
Polyribonucleotide nucleotidyltransferase 1, mitochondrial, sequence (Q8TCS8 whole entry): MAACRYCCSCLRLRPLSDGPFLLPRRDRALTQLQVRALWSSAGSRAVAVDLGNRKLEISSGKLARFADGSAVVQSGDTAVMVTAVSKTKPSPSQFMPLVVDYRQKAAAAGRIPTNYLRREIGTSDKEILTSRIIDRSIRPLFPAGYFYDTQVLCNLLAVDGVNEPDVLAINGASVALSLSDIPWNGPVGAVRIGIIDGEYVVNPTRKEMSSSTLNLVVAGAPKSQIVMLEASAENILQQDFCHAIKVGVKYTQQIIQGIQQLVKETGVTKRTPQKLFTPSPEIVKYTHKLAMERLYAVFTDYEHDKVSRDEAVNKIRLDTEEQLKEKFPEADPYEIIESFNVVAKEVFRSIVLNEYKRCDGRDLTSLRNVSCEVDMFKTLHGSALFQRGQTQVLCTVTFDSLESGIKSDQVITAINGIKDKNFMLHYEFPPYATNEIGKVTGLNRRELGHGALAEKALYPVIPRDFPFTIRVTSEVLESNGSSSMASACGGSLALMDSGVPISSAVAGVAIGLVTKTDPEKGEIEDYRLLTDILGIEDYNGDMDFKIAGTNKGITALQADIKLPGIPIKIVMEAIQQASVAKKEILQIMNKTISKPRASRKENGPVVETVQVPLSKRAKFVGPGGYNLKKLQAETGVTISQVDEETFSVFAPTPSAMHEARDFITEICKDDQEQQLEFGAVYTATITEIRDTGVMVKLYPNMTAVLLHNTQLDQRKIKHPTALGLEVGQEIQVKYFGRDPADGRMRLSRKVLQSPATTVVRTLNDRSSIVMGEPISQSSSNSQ
Electron transfer flavoprotein subunit beta, sequence (P38117 whole entry): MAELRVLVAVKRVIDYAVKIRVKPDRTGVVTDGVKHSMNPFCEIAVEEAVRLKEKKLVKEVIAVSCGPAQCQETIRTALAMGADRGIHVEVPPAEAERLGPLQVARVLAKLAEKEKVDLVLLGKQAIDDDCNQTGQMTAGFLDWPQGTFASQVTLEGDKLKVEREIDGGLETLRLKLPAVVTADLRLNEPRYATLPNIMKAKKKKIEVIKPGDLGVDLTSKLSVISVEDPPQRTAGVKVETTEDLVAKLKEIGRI
14-3-3 protein theta, sequence (P68254 whole entry): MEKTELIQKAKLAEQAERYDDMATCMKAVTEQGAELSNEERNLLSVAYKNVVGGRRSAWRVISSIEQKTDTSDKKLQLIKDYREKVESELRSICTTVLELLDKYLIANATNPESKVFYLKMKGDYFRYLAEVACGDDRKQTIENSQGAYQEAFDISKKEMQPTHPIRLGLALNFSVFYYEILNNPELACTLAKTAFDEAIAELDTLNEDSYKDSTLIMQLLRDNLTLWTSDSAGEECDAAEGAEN
Pyrroline-5-carboxylate reductase 2, sequence (Q96C36 whole entry): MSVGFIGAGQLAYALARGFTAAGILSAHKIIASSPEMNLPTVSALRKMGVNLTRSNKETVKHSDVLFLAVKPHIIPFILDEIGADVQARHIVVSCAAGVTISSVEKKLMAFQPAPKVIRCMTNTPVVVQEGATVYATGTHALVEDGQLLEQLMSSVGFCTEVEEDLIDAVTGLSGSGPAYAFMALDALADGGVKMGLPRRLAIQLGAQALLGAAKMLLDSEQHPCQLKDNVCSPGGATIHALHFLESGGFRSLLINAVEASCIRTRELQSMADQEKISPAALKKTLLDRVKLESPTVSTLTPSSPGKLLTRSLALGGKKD
3-hydroxyacyl-CoA dehydrogenase type-2, sequence (Q99714 whole entry): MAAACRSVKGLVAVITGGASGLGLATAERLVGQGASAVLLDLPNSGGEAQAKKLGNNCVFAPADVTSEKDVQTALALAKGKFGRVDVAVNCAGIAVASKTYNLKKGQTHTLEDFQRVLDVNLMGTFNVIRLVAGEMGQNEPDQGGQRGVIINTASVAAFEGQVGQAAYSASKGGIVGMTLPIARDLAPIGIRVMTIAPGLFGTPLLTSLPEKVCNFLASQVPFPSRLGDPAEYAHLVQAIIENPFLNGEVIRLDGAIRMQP
Cytochrome c oxidase subunit 4 isoform 1, mitochondrial, sequence (P13073 whole entry, canonical isoform): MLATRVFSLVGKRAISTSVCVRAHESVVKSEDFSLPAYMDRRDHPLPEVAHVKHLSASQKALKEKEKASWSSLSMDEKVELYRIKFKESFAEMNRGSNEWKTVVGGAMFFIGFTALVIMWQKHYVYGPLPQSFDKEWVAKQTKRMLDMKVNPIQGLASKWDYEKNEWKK
Trifunctional enzyme subunit alpha, mitochondrial, sequence (P40939 whole entry): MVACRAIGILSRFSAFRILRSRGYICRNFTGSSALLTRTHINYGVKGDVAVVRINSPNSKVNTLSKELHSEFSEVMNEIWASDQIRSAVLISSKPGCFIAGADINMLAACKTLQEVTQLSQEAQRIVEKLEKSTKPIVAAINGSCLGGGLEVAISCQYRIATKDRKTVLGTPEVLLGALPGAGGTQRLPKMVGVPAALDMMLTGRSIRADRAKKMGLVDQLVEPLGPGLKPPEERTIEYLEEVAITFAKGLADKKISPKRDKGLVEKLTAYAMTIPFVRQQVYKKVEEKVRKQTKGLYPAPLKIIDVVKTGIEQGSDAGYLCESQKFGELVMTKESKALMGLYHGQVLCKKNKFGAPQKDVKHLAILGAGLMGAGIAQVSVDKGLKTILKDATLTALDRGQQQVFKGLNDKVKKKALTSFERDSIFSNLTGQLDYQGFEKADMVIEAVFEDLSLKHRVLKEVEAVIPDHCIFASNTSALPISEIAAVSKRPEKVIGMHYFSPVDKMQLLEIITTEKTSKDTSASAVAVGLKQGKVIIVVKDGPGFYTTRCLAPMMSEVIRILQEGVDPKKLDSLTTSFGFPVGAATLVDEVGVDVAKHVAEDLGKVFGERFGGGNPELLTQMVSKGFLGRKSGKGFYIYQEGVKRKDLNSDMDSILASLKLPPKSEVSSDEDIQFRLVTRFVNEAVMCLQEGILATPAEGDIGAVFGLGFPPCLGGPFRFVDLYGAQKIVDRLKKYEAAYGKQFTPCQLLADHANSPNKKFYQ
Mitochondrial import inner membrane translocase subunit TIM50, Q3ZCQ8, sequence (Q3ZCQ8 whole entry): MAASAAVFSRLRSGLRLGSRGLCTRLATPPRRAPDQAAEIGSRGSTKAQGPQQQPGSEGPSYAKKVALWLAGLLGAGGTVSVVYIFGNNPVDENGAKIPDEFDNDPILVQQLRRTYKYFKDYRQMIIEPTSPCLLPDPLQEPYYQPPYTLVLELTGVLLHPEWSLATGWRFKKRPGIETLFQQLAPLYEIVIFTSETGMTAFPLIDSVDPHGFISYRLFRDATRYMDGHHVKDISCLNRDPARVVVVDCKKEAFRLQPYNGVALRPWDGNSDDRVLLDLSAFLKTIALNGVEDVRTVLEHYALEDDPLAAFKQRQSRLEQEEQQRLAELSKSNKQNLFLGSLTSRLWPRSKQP
Cytochrome b-c1 complex subunit Rieske, mitochondrial, sequence (P47985 whole entry, one chain of several): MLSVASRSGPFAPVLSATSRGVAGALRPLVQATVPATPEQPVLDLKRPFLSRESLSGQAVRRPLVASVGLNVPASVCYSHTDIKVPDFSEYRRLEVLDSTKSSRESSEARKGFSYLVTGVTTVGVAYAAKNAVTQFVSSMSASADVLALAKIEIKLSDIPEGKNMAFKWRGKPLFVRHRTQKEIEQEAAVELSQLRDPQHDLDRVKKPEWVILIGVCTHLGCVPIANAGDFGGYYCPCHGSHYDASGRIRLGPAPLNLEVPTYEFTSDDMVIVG
ATP synthase F(0) complex subunit e, mitochondrial, sequence (P56385 whole entry, one chain of several): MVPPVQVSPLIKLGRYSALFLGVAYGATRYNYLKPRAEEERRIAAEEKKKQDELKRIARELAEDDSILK

Consider “Dolichyl-diphosphooligosaccharide--protein glycosyltransferase subunit 2, P04844”, for which the “listed as a hit” value in assay [1] is on record as “yes”.
Consider “Dolichyl-diphosphooligosaccharide--protein glycosyltransferase subunit 1, P04843”, for which the “listed as a hit” value in assay [2], in [3] and in [1] was “yes” throughout.
With Citrate synthase, mitochondrial, O75390, the “listed as a hit” value in assay [4], in [5] and in assay [6] was “yes” throughout.
As for “Mitochondrial import inner membrane translocase subunit TIM50, Q3ZCQ8”, the “listed as a hit” value in [7] was “yes”.
Same read-out and setting: under “Myristoylated alanine-rich C-kinase substrate, P29966” stands “yes”.
Turning to “NADPH:adrenodoxin oxidoreductase, mitochondrial, P22570”, the “listed as a hit” value in assay [8], in assay [9], in [10] and in [5] was “yes” in each case.
Regarding Calnexin, P27824, the “listed as a hit” value in [11], in assay [12], in [13] and in assay [14] was “yes” in each case.
Consider Glucosidase 2 subunit beta, P14314, for which the “listed as a hit” value in assay [15], in assay [16] and in assay [17] was “yes” each time.
For the substance “Cytochrome c oxidase assembly factor 7, Q96BR5”, the “listed as a hit” value in assay [18], in assay [19], in [20], in assay [21], in [22] and in assay [23] was “yes” in each case.
For AP-1 complex subunit beta-1, Q10567, in assay [24], the “listed as a hit” value is listed as “yes”.
Consider “Dynamin-like GTPase OPA1, mitochondrial, O60313”, for which the “listed as a hit” value in assay [7] is “yes”.
Take “Cytochrome b-c1 complex subunit 2, mitochondrial, P22695”: in assay [25], the “listed as a hit” value is on record as “yes”.
Take “Heterogeneous nuclear ribonucleoproteins C1/C2, P07910”: the “listed as a hit” value in [26] is given as “yes”.
Take Flotillin-1, O75955: the “listed as a hit” value in assay [27] is given as “yes”.
For the substance “Dolichol-phosphate mannosyltransferase subunit 1, O60762”, the “listed as a hit” value in [1] is on record as “yes”.
Regarding “ATP synthase F(0) complex subunit g, mitochondrial, O75964”, the “listed as a hit” value in assay [28], in [29], in [30] and in assay [31] was “yes” each time.
For “Tetratricopeptide repeat protein 19, mitochondrial, Q6DKK2”, in assay [7], the “listed as a hit” value is “yes”.
Turning to “Electron transfer flavoprotein subunit alpha, mitochondrial, P13804”, the “listed as a hit” value in assay [32] was “yes”.
Regarding 14-3-3 protein theta, P27348, the “listed as a hit” value in assay [33] and in assay [34] was “yes” each time.
In the case of “Cytochrome c oxidase assembly factor SCO2, O43819”, in assay [7], the “listed as a hit” value is “yes”.
Turning to “Aspartate aminotransferase, mitochondrial, P00505”, the “listed as a hit” value in assay [8], in assay [35], in assay [5] and in assay [36] was “yes” each time.
For “Cytochrome b-c1 complex subunit 8, O14949”, the “listed as a hit” value in assay [37] and in assay [38] was “yes” in each case.
Take “Propionyl-CoA carboxylase alpha chain, mitochondrial, P05165”: in assay [39], the “listed as a hit” value is given as “yes”.
On to “Pyruvate dehydrogenase E1 component subunit alpha, somatic form, mitochondrial, P08559”, for which the “listed as a hit” value in [5] and in assay [40] was “yes” in each case.
Ras-related protein Rab-1A, P62820: the “listed as a hit” value in assay [41] is recorded as “yes”.
For the substance “Stress-70 protein, mitochondrial, P38646”, the “listed as a hit” value in assay [42], in assay [8], in assay [43], in assay [10], in assay [5] and in [44] was “yes” throughout. For the same substance, the “listed as a hit” value in assay [45], in assay [46], in [47] and in assay [48] was “yes” each time.
“Mitochondrial import inner membrane translocase subunit Tim10, P62072”: the “listed as a hit” value in assay [49] is reported as “yes”.
With Cytochrome c, P99999, the “listed as a hit” value in assay [50] and in assay [7] was “yes” throughout.
Consider 14-3-3 protein zeta/delta, P63101, for which the “listed as a hit” value in assay [51] and in [52] was “yes” throughout.
In the case of AP-2 complex subunit alpha-1, O95782, the “listed as a hit” value in [53] and in [54] was “yes” each time.
For the substance “Cytochrome c oxidase copper chaperone, Q14061”, the “listed as a hit” value in assay [7] is on record as “yes”.
Same read-out and setting: to “Cytochrome c oxidase assembly factor 6 homolog, Q5JTJ3” belongs “yes”.
As to “Biogenesis of lysosome-related organelles complex 1 subunit 1, P78537”, in assay [55], the “listed as a hit” value is recorded as “yes”.
With “ER membrane protein complex subunit 1, Q8N766”, the “listed as a hit” value in assay [56] and in [13] was “yes” each time.
In the case of “Cytochrome c1, heme protein, mitochondrial, P08574”, in assay [57], the “listed as a hit” value was “yes”.

For the origin of these results see paper PMC11024108.
